Where “and” joins values, the source holds several entries; their conditions need not be identical. Equal entries are not always repeated. Where two headings read alike, the source gives them in different places.
Columns and labels:
EPHA3 = details: concentration: 1 μM, replicates: in singlicate, n = 1
EPHA4 = details: concentration: 1 μM, replicates: in singlicate, n = 1
EPHA5 = details: concentration: 1 μM, replicates: in singlicate, n = 1
EPHA6 = details: concentration: 1 μM, replicates: in singlicate, n = 1
EPHA7 = details: concentration: 1 μM, replicates: in singlicate; n = 1
EPHA8 = details: concentration: 1 μM, replicates: in singlicate; n = 1
EPHB1 = details: concentration: 1 μM, replicates: in singlicate, n = 1
EPHB2 = details: concentration: 1 μM, replicates: in singlicate, n = 1
EPHB3 = details: concentration: 1 μM, replicates: in singlicate; n = 1
EPHB4 = details: concentration: 1 μM, replicates: in singlicate; n = 1
EPHB6 = details: concentration: 1 μM, replicates: in singlicate, n = 1
ERBB2 = details: concentration: 1 μM, replicates: in singlicate, n = 1
ERBB3 = details: concentration: 1 μM, replicates: in singlicate, n = 1
ERBB4 = details: concentration: 1 μM, replicates: in singlicate, n = 1
ERK1 = test system: T1, ERK1; details: concentration: 1 μM, replicates: in singlicate, n = 1
T1 construct: gene MAPK3

ERK2 = test system: T2, ERK2; details: concentration: 1 μM, replicates: in singlicate, n = 1
T2 construct: gene MAPK1

ERK3 = test system: T3, ERK3; details: concentration: 1 μM, replicates: in singlicate, n = 1
T3 construct: gene MAPK6

ERK4 = test system: T4, ERK4; details: concentration: 1 μM, replicates: in singlicate; n = 1
T4 construct: gene MAPK4

ERK5 = test system: T5, ERK5; details: concentration: 1 μM, replicates: in singlicate, n = 1
T5 construct: gene MAPK7

ERK8 = test system: T6, ERK8; details: concentration: 1 μM, replicates: in singlicate, n = 1
T6 construct: gene MAPK15
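Note: KINOMEscan kinase panel screen.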

N#Cc1ccc(-c2cc(-c3c[nH]nc3-c3ccccn3)ccn2)cc1 [GW693028]
%Inh (EPHA3): 18%
%Inh (EPHA4): 2%
%Inh (EPHA5): 0%
%Inh (EPHA6): 0%
%Inh (EPHA7): 44%
%Inh (EPHA8): 39%
%Inh (EPHB1): 7%
%Inh (EPHB2): 8%
%Inh (EPHB3): 5%
%Inh (EPHB4): 11%
%Inh (EPHB6): 2%
%Inh (ERBB2): 28%
%Inh (ERBB3): 0%
%Inh (ERBB4): 27%
%Inh (ERK1): 6%
%Inh (ERK2): 0%
%Inh (ERK3): 0%
%Inh (ERK4): 3%
%Inh (ERK5): 0%
%Inh (ERK8): 10%

Cc1nnc(-c2ccc3ncc(-c4ccc(S(C)=O)cc4)n3c2)o1 (stereo not shown)
%Inh (EPHA3): 2%
%Inh (EPHA4): 8%
%Inh (EPHA5): 11%
%Inh (EPHA6): 22%
%Inh (EPHA7): 1%
%Inh (EPHA8): 1%
%Inh (EPHB1): 0%
%Inh (EPHB2): 18%
%Inh (EPHB3): 12%
%Inh (EPHB4): 0%
%Inh (EPHB6): 13%
%Inh (ERBB2): 65%
%Inh (ERBB3): 3%
%Inh (ERBB4): 0%
%Inh (ERK1): 0%
%Inh (ERK2): 0%
%Inh (ERK3): 0%
%Inh (ERK4): 0%
%Inh (ERK5): 0%
%Inh (ERK8): 0%

COc1ccc(S(=O)(=O)NC2CCN(c3cc(C)nc(Nc4cccc(C#N)c4)n3)CC2)cc1.O=C(O)C(F)(F)F [GSK1653539]
%Inh (EPHA3): 7%
%Inh (EPHA4): 11%
%Inh (EPHA5): 0%
%Inh (EPHA6): 0%
%Inh (EPHA7): 0%
%Inh (EPHA8): 0%
%Inh (EPHB1): 7%
%Inh (EPHB2): 0%
%Inh (EPHB3): 13%
%Inh (EPHB4): 16%
%Inh (EPHB6): 14%
%Inh (ERBB2): 0%
%Inh (ERBB3): 0%
%Inh (ERBB4): 0%
%Inh (ERK1): 0%
%Inh (ERK2): 0%
%Inh (ERK3): 13%
%Inh (ERK4): 0%
%Inh (ERK5): 0%
%Inh (ERK8): 0%

O=C(c1ccc(-c2cc(-c3c[nH]nc3-c3ccccn3)ccn2)cc1)N1CCOCC1 [GW812171]
%Inh (EPHA3): 17%
%Inh (EPHA4): 33%
%Inh (EPHA5): 1%
%Inh (EPHA6): 6%
%Inh (EPHA7): 0%
%Inh (EPHA8): 0%
%Inh (EPHB1): 13%
%Inh (EPHB2): 0%
%Inh (EPHB3): 16%
%Inh (EPHB4): 0%
%Inh (EPHB6): 0%
%Inh (ERBB2): 11%
%Inh (ERBB3): 0%
%Inh (ERBB4): 0%
%Inh (ERK1): 0%
%Inh (ERK2): 0%
%Inh (ERK3): 0%
%Inh (ERK4): 16%
%Inh (ERK5): 0%
%Inh (ERK8): 5%

C[C@@H](Oc1cc(-n2cnc3ccc(NC(=O)NC(C)(C)C)cc32)sc1C(N)=O)c1ccccc1Cl [GSK346294]
%Inh (EPHA3): 26%
%Inh (EPHA4): 3%
%Inh (EPHA5): 0%
%Inh (EPHA6): 5%
%Inh (EPHA7): 17%
%Inh (EPHA8): 27%
%Inh (EPHB1): 14%
%Inh (EPHB2): 15%
%Inh (EPHB3): 18%
%Inh (EPHB4): 7%
%Inh (EPHB6): 21%
%Inh (ERBB2): 15%
%Inh (ERBB3): 22%
%Inh (ERBB4): 0%
%Inh (ERK1): 0%
%Inh (ERK2): 0%
%Inh (ERK3): 7%
%Inh (ERK4): 19%
%Inh (ERK5): 0%
%Inh (ERK8): 0%

Cc1cn2c(=O)cc(N3CCOCC3)nc2n1Cc1cccc(Cl)c1Cl [GSK2334006]
%Inh (EPHA3): 0%
%Inh (EPHA4): 19%
%Inh (EPHA5): 0%
%Inh (EPHA6): 10%
%Inh (EPHA7): 7%
%Inh (EPHA8): 21%
%Inh (EPHB1): 16%
%Inh (EPHB2): 7%
%Inh (EPHB3): 17%
%Inh (EPHB4): 19%
%Inh (EPHB6): 0%
%Inh (ERBB2): 20%
%Inh (ERBB3): 0%
%Inh (ERBB4): 33%
%Inh (ERK1): 0%
%Inh (ERK2): 13%
%Inh (ERK3): 21%
%Inh (ERK4): 0%
%Inh (ERK5): 0%
%Inh (ERK8): 24%

Cl.Cl.Cl.Fc1ccc(-c2ncn(C3CCNCC3)c2-c2ccnc(Nc3ccccc3)n2)cc1 [SB-238039]
%Inh (EPHA3; 1 µM): 34% and 25%
%Inh (EPHA4; 1 µM): 8% and 0%
%Inh (EPHA5; 1 µM): 7% and 10%
%Inh (EPHA6; 1 µM): 18% and 0%
%Inh (EPHA7): 0%
%Inh (EPHA8): 10%
%Inh (EPHB1; 1 µM): 31% and 0%
%Inh (EPHB2; 1 µM): 25% and 0%
%Inh (EPHB3): 0%
%Inh (EPHB4): 0%
%Inh (EPHB6; 1 µM): 3% and 0%
%Inh (ERBB2; 1 µM): 92% and 79%
%Inh (ERBB3; 1 µM): 67% and 7%
%Inh (ERBB4; 1 µM): 47% and 46%
%Inh (ERK1; 1 µM): 60% and 11%
%Inh (ERK2; 1 µM): 37% and 26%
%Inh (ERK3; 1 µM): 0% and 18%
%Inh (ERK4): 0%
%Inh (ERK5; 1 µM): 46% and 0%
%Inh (ERK8; 1 µM): 0% and 10%

CCc1ccnc(/C=C/c2n[nH]c3cc(Sc4ccccc4C(=O)NC)ccc23)c1
%Inh (EPHA3): 0%
%Inh (EPHA4): 1%
%Inh (EPHA5): 5%
%Inh (EPHA6): 0%
%Inh (EPHA7): 2%
%Inh (EPHA8): 7%
%Inh (EPHB1): 4%
%Inh (EPHB2): 0%
%Inh (EPHB3): 0%
%Inh (EPHB4): 0%
%Inh (EPHB6): 35%
%Inh (ERBB2): 2%
%Inh (ERBB3): 0%
%Inh (ERBB4): 21%
%Inh (ERK1): 0%
%Inh (ERK2): 5%
%Inh (ERK3): 0%
%Inh (ERK4): 9%
%Inh (ERK5): 0%
%Inh (ERK8): 0%

O=C1Cc2cc(Nc3nc(NCc4cccc(S(=O)(=O)C(F)(F)F)c4)ncc3C(F)(F)F)ccc2N1
%Inh (EPHA3): 0%
%Inh (EPHA4): 0%
%Inh (EPHA5): 10%
%Inh (EPHA6): 0%
%Inh (EPHA7): 0%
%Inh (EPHA8): 0%
%Inh (EPHB1): 0%
%Inh (EPHB2): 0%
%Inh (EPHB3): 1%
%Inh (EPHB4): 8%
%Inh (EPHB6): 0%
%Inh (ERBB2): 6%
%Inh (ERBB3): 9%
%Inh (ERBB4): 4%
%Inh (ERK1): 0%
%Inh (ERK2): 9%
%Inh (ERK3): 31%
%Inh (ERK4): 25%
%Inh (ERK5): 0%
%Inh (ERK8): 0%

O=C(NCCCN1CCOCC1)c1cccc(Nc2nccc(Nc3ccc(Oc4ccccc4)cc3)n2)c1 [GW663929]
%Inh (EPHA3): 25%
%Inh (EPHA4): 3%
%Inh (EPHA5): 0%
%Inh (EPHA6): 3%
%Inh (EPHA7): 0%
%Inh (EPHA8): 0%
%Inh (EPHB1): 1%
%Inh (EPHB2): 0%
%Inh (EPHB3): 2%
%Inh (EPHB4): 14%
%Inh (EPHB6): 55%
%Inh (ERBB2): 38%
%Inh (ERBB3): 99.3%
%Inh (ERBB4): 79%
%Inh (ERK1): 0%
%Inh (ERK2): 0%
%Inh (ERK3): 0%
%Inh (ERK4): 34%
%Inh (ERK5): 27%
%Inh (ERK8): 0%

Nc1nc(-c2ccc3c(N)n[nH]c3c2)cc(N2CCCC2)n1 [GSK2227430]
%Inh (EPHA3): 3%
%Inh (EPHA4): 5%
%Inh (EPHA5): 0%
%Inh (EPHA6): 6%
%Inh (EPHA7): 0%
%Inh (EPHA8): 6%
%Inh (EPHB1): 0%
%Inh (EPHB2): 0%
%Inh (EPHB3): 13%
%Inh (EPHB4): 10%
%Inh (EPHB6): 19%
%Inh (ERBB2): 0%
%Inh (ERBB3): 0%
%Inh (ERBB4): 8%
%Inh (ERK1): 0%
%Inh (ERK2): 0%
%Inh (ERK3): 0%
%Inh (ERK4): 24%
%Inh (ERK5): 0%
%Inh (ERK8): 0%

Cc1ccc(NC(=O)c2ccnc(N3CCN(C)CC3)c2)cc1-c1ccc(C(=O)NCC2CC2)cc1 [GW775604]
%Inh (EPHA3): 0%
%Inh (EPHA4): 7%
%Inh (EPHA5): 0%
%Inh (EPHA6): 4%
%Inh (EPHA7): 0%
%Inh (EPHA8): 18%
%Inh (EPHB1): 0%
%Inh (EPHB2): 0%
%Inh (EPHB3): 7%
%Inh (EPHB4): 0%
%Inh (EPHB6): 0%
%Inh (ERBB2): 0%
%Inh (ERBB3): 0%
%Inh (ERBB4): 0%
%Inh (ERK1): 0%
%Inh (ERK2): 0%
%Inh (ERK3): 0%
%Inh (ERK4): 0%
%Inh (ERK5): 0%
%Inh (ERK8): 0%

Cc1ccc(C(=O)NCC(N)=O)cc1-n1c(C)cc(OCc2ccc(F)cc2F)c(Br)c1=O
%Inh (EPHA3): 0%
%Inh (EPHA4): 12%
%Inh (EPHA5): 0%
%Inh (EPHA6): 27%
%Inh (EPHA7): 18%
%Inh (EPHA8): 15%
%Inh (EPHB1): 20%
%Inh (EPHB2): 19%
%Inh (EPHB3): 25%
%Inh (EPHB4): 27%
%Inh (EPHB6): 6%
%Inh (ERBB2): 36%
%Inh (ERBB3): 0%
%Inh (ERBB4): 0%
%Inh (ERK1): 6%
%Inh (ERK2): 0%
%Inh (ERK3): 0%
%Inh (ERK4): 0%
%Inh (ERK5): 13%
%Inh (ERK8): 13%

Cn1ccc2ncnc(Oc3ccc(NC(=O)Nc4ccncc4)c(Cl)c3)c21
%Inh (EPHA3): 0%
%Inh (EPHA4): 14%
%Inh (EPHA5): 0%
%Inh (EPHA6): 16%
%Inh (EPHA7): 0%
%Inh (EPHA8): 0%
%Inh (EPHB1): 0%
%Inh (EPHB2): 2%
%Inh (EPHB3): 6%
%Inh (EPHB4): 1%
%Inh (EPHB6): 0%
%Inh (ERBB2): 15%
%Inh (ERBB3): 0%
%Inh (ERBB4): 0%
%Inh (ERK1): 0%
%Inh (ERK2): 0%
%Inh (ERK3): 5%
%Inh (ERK4): 0%
%Inh (ERK5): 0%
%Inh (ERK8): 1%

From PMC5540273 (PLoS ONE, 2017)
